# PubChem BioAssay (NCI)
# Compounds without any hit were thinned out: in the full panel of roughly 83,000, 20% have a hit.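 96-well plates, one dose, 48 hours. Percent growth reported; active if below 10.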 Calls of active or inactive are those of the source.
# Tests used:
# Assay in all cases: NCI-60 one-dose screen, 48 h (100 = growth as untreated, 0 = no growth, -100 = all killed)
# Conditions in all cases: 10 µM unless noted
# HCT-15 colon = system: HCT-15 colon
# HT29 colon = system: HT29 colon
# SNB-75 CNS = system: SNB-75 CNS
# SNB-19 CNS = system: SNB-19 CNS
# U251 CNS = system: U251 CNS
# PC-3 prostate = system: PC-3 prostate
# SK-MEL-5 melanoma = system: SK-MEL-5 melanoma
# UACC-62 melanoma = system: UACC-62 melanoma
# LOX IMVI melanoma = system: LOX IMVI melanoma
# SK-MEL-28 melanoma = system: SK-MEL-28 melanoma
Compound,growth (HCT-15 colon),growth (HT29 colon),growth (SNB-75 CNS),growth (SNB-19 CNS),growth (U251 CNS),growth (PC-3 prostate),growth (SK-MEL-5 melanoma),growth (UACC-62 melanoma),growth (LOX IMVI melanoma),growth (SK-MEL-28 melanoma)
CCCCCCCCCCCCCC[P+](CCCCCC)(CCCCCC)CCCCCC,7.54% (active),-58.2% (active),-31.4% (active),8.99% (active),-68.4% (active),-78.1% (active),-100% (active),-28.1% (active),-68.5% (active),-97.8% (active)
CCC1(C)CC(CCNCc2ccccc2O)(c2ccc(C)cc2)CCO1 (stereo not given),98.3% (inactive),107% (inactive),91.8% (inactive),102% (inactive),99.1% (inactive),99.1% (inactive),97.7% (inactive),103% (inactive),99.8% (inactive),106% (inactive)
COc1cccc2c1c(C(=O)C(=O)Nc1ccn[nH]1)cn2Cc1ccc(F)cc1,106% (inactive),105% (inactive),90.1% (inactive),107% (inactive),103% (inactive),98.3% (inactive),106% (inactive),92.1% (inactive),103% (inactive),110% (inactive)
O=C(Nc1ccc(Br)cc1)c1cc(Br)cc(Br)c1O,-14.6% (active),23.5% (inactive),-10.5% (active),11% (inactive),6.11% (active),9.67% (active),-71% (active),-14.2% (active),-7.5% (active),33.7% (inactive)
CN[C@@]1(c2ccccc2Cl)CCCC[C@@H]1NCC1CCCO1 (stereo not given in full),104% (inactive),101% (inactive),88.2% (inactive),95.8% (inactive),98.2% (inactive),94.2% (inactive),102% (inactive),96.5% (inactive),97.8% (inactive),101% (inactive)
O=[N+]([O-])c1cnc[nH]1,112% (inactive),95.1% (inactive),93.1% (inactive),104% (inactive),99.6% (inactive),96.5% (inactive),106% (inactive),96.3% (inactive),97.8% (inactive),114% (inactive)
CC[C@H](C)[C@H](NC(=O)c1ccccn1)C(=O)N(C)[C@H](C[C@@H](OC(C)=O)c1nc(C(=O)N[C@@H](Cc2ccccc2)C[C@H](C)C(=O)OC)cs1)C(C)C,13.5% (inactive),2.48% (active),5.57% (active),52.4% (inactive),16.1% (inactive),24.5% (inactive),-22.6% (active),13.1% (inactive),29.1% (inactive),53.2% (inactive)
C[C@]12CCc3nc(Nc4ccccc4F)sc3C1=CC[C@@H]1[C@@H]2CC[C@]2(C)C(=O)CC[C@@H]12,29.3% (inactive),19.1% (inactive),87.3% (inactive),85.1% (inactive),54.3% (inactive),54.9% (inactive),81.9% (inactive),85.8% (inactive),14.5% (inactive),77% (inactive)
Cc1c(C)c([N+](=O)[O-])c(C)c(C)c1[N+](=O)[O-],100% (inactive),100% (inactive),113% (inactive),103% (inactive),99.2% (inactive),105% (inactive),107% (inactive),102% (inactive),106% (inactive),108% (inactive)
CC(C)=CCC[C@H](C(=O)O)[C@@H]1CC[C@]2(C)C3=C(CC[C@@]12C)[C@@]1(C)CC[C@H](O)C(C)(C)[C@@H]1CC3,97.7% (inactive),91% (inactive),90.1% (inactive),97.1% (inactive),94.5% (inactive),84.8% (inactive),103% (inactive),96.1% (inactive),102% (inactive),103% (inactive)
COc1cc(/C=C\c2cc(OC)c(OC)c(OC)c2)cc(NS(=O)(=O)c2cccc(Cl)c2)c1OC,10.9% (inactive),15.3% (inactive),64.5% (inactive),41.2% (inactive),11.1% (inactive),35.1% (inactive),-29.4% (active),36.1% (inactive),20% (inactive),64% (inactive)
CCCCNC(c1ccc(Cl)cc1)C(O)c1ccc(Cl)cc1 (stereo not given),32.7% (inactive),4.8% (active),61.9% (inactive),54.6% (inactive),6.63% (active),42.2% (inactive),32.7% (inactive),19.2% (inactive),-75.6% (active),45.6% (inactive)
Clc1ccc(COC(Cn2ccnc2)c2ccc(Cl)cc2Cl)cc1 (stereo not given),53% (inactive),43.6% (inactive),93.3% (inactive),78% (inactive),64.4% (inactive),21.1% (inactive),49.5% (inactive),52.6% (inactive),31.6% (inactive),83.9% (inactive)
COC[C@@H]1C[C@@]2(C)[C@@H](CC[C@@H]3[C@@H]2CC[C@@]2(C)[C@H]3CC[C@]2(C)O)CC1=O,94.8% (inactive),83.4% (inactive),90.4% (inactive),113% (inactive),93.7% (inactive),96.8% (inactive),106% (inactive),100% (inactive),95.2% (inactive),96.4% (inactive)
CCC1(C(C)C)C(=O)NC(=S)NC1=O,97.6% (inactive),112% (inactive),95.5% (inactive),108% (inactive),95.9% (inactive),95.6% (inactive),98.8% (inactive),103% (inactive),102% (inactive),109% (inactive)
CCn1nccc1NC(=O)C(=O)c1cn(Cc2ccc(F)cc2)c2cccc(OC)c12,91.8% (inactive),112% (inactive),91% (inactive),90.9% (inactive),92.1% (inactive),90.6% (inactive),87.3% (inactive),78.4% (inactive),84.2% (inactive),107% (inactive)
COc1ccc(Nc2ccc([N+](=O)[O-])cc2[N+](=O)[O-])cc1CN(CCCl)CCCl,27.7% (inactive),13.2% (inactive),33.7% (inactive),22.3% (inactive),29.6% (inactive),46.8% (inactive),57.2% (inactive),12.1% (inactive),3.66% (active),73.6% (inactive)
CC1CN1CCCCN1CC1C (stereo not given),103% (inactive),87% (inactive),81.1% (inactive),109% (inactive),104% (inactive),95% (inactive),107% (inactive),113% (inactive),101% (inactive),100% (inactive)
CC1=C(CCCOC(=O)CN)C2=C(C)C3(CC3)[C@@](C)(O)C(=O)C2=C1,77.6% (inactive),69.9% (inactive),97% (inactive),91.2% (inactive),82.3% (inactive),69.4% (inactive),92.2% (inactive),90.8% (inactive),88.6% (inactive),115% (inactive)
CC(=O)O[C@@H]1CC[C@]2(C)[C@H]3CC[C@]4(C)C(=O)CC[C@H]4[C@@H]3C[C@@H]3SC(N)=N[C@@]32C1,35.2% (inactive),10.2% (inactive),73.2% (inactive),54.7% (inactive),37% (inactive),71% (inactive),32.5% (inactive),38.2% (inactive),66.3% (inactive),72.2% (inactive)
Nc1c(F)cc(-c2nc3cc(F)ccc3[se]2)cc1F,22% (inactive),46.4% (inactive),92.2% (inactive),104% (inactive),93.6% (inactive),72.1% (inactive),56.1% (inactive),66.5% (inactive),89.3% (inactive),116% (inactive)
COC(=O)[C@@]1(C)CC[C@]2(C)CC[C@]3(C)C4=CC(=O)c5c(cc(O)c(O)c5C)[C@]4(C)CC[C@@]3(C)[C@@H]2C1,36.9% (inactive),90.2% (inactive),112% (inactive),60.5% (inactive),42% (inactive),33.8% (inactive),7.93% (active),28.3% (inactive),50.7% (inactive),91.3% (inactive)
CCCC[C@H](NC(=O)[C@H]1CCCCN1C)C(=O)N(C)[C@H](C[C@@H](OC(C)=O)c1nc(C(=O)N[C@@H](Cc2ccccc2)C[C@H](C)C(=O)OCC)cs1)C(C)C,20.4% (inactive),-16.4% (active),41.9% (inactive),37.5% (inactive),5.09% (active),17.5% (inactive),-26% (active),46.2% (inactive),17.9% (inactive),67.4% (inactive)
O=Cc1cn(Cc2ccc(Cl)cc2)c2ccccc12,89.7% (inactive),106% (inactive),86.7% (inactive),89.7% (inactive),75.5% (inactive),82.3% (inactive),94.4% (inactive),-0.449% (active),88.2% (inactive),96.4% (inactive)
